# Rows were chosen to be rich in hits. Some 18% of all compounds tested hit in one or more screens of this group.
# TDP1 cell noCPT = qHTS for Inhibitors of human tyrosyl-DNA phosphodiesterase 1 (TDP1): qHTS in cells in absence of CPT; Potency, µM (series often up to 46.2 µM), for the others: at the top dose activity change, negative = growth inhibition, most hits filed as inhibitors; 15% of 420,000 active; DT40 Tdp1-/- hTDP1 cells, no CPT, ATP luminescence, 48 h; AID 686978, 2013; further: potency means the concentration at half of the fitted maximal effect; nearly all actives have a fitted effect of over 55% in size
#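 Chicken DT40 Tdp1-/- cells stably complemented with human TDP1 were seeded at 400 cells/well with DMSO in place of 20 nM camptothecin. After compound pinning, cells grew at least 48 hr at 37 °C; viability read by CellTiter-Glo luminescence.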
# DT40 TDP1 CPT = DT40-hTDP1 cell growth loss with CPT. chicken DT40 Tdp1-/-;hTDP1 cells + 20 nM CPT, ATP luminescence, 48 h. Potency, µM (top dose mostly 46.2 µM), for the others: at the top dose activity change, negative = growth inhibition, most hits filed as inhibitors. 12% of 420,000 active; further: potency means the concentration at half of the fitted maximal effect; nearly all actives have a fitted effect of over 55% in size
#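 Cell growth measured by CellTiter-Glo luminescence after a minimum 48 h, 37 C compound exposure with 20 nM CPT in Tdp1-knockout DT40 cells stably expressing hTDP1, seeded 400/well; qHTS titration format.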
# CtBP-E1A inh = inhibitors of CtBP/E1A interaction; 0.49% of 340,000 active; activity change, % (no concentration beside the values); AlphaScreen GST-E1A/His-CtBP binding, 1536-well; hits give low values; AID 651724; in the data active means activity change below about -65%; inconclusive means mostly about -30% to -63%
#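 Protein mix (5X: 125 nM each GST-E1A, His-CtBP) was incubated with pinned compound 2 h at 37 deg C in dark, in 50 mM Tris pH 8.0 buffer with 300 mM NaCl. Glutathione donor and nickel acceptor beads followed; AlphaScreen signal read after 1 h.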
# IL1B secr inh = inflammasome signaling inhibition, IL-1 beta readout | activity change, % at 57.5 µM | THP-1 LPS/ATP IL-1B secretion, AlphaLISA, 16 h; hits give low values | 4.7% of 360,000 active | AID 743279; in the data active means activity change below about -50%; inconclusive means mostly about -30% to -49%
#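 Secreted IL-1B measured by AlphaLISA bead assay after 16 h compound exposure of THP-1 cells; compounds (final up to 57.5 uM) added 1 h before LPS (250 ng/mL) and ATP (1.25 mM) stimulation; lower signal means less secretion.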
# Six1-Eya2 inh = blocks human Six1 binding to Eya2. Q15475+O00167. AlphaScreen GST-Six1/His-Eya2 binding, biochemical; hits give low values. activity change, % (concentration not given with the values). 0.56% of 360,000 active. AID 651725; in the data active means activity change below about -65%; inconclusive means mostly about -30% to -63%
#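 AlphaScreen luminescence read after one hour at 37 °C in darkness. Pin-transferred compounds met GST-Six1 and His-Eya2 protein (5X stock 250 nM/500 nM) plus glutathione donor and Ni-chelate acceptor beads (5X, 50 ug/mL).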
# TDP1 block = TDP1 (human) enzyme inhibition. recombinant TDP1, AlphaScreen DNA substrate cleavage. Potency, µM (highest dose often 130 µM), for inactives: at the top dose activity change, negative = inhibition, hits mostly inhibitors. 0.28% of 350,000 active. AID 485290; further: potency means the concentration at half of the fitted maximal effect; nearly all actives have a fitted effect of over 40% in size
# Target sequence (Q9NUW8 whole entry, looked up): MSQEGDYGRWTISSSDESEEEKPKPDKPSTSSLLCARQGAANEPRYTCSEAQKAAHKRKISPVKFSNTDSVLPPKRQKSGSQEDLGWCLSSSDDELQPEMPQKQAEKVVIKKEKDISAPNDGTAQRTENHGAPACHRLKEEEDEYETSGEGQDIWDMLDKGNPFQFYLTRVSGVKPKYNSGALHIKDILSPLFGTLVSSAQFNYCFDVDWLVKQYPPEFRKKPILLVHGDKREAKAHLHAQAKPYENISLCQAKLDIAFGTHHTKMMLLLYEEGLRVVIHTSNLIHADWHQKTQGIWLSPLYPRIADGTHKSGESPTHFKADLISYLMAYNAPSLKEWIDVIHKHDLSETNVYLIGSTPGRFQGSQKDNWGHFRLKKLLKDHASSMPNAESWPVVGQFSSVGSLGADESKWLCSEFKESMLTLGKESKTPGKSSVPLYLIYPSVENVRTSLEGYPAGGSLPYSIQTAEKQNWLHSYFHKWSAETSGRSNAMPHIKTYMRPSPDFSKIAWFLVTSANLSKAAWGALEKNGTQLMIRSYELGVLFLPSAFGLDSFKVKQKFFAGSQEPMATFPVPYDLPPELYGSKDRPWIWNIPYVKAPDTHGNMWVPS
#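 Signal: AlphaScreen proximity between streptavidin donor and anti-FITC acceptor beads on intact substrate. Reaction: Tdp1 1 nM, substrate 15 nM final, 5 min RT after 15 min compound preincubation.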
# * = called active by the depositor; u = inconclusive; x = no result given; ! = not active in a repeat; [ ] = dose if it differs, or a comment. Unless noted, the call rests on the fitted dose curve; in most records, active means well fitted curve in the direction sought with a large enough effect; inconclusive means small, poorly fitted or top-dose-only effect, or another doubt; inactive means no such curve, though single readings can be large; an effect the other way counts as inactive or inconclusive. On the % scale 0 is the no-effect control and ±100 the full control effect.
SMILES,TDP1 cell noCPT,DT40 TDP1 CPT,CtBP-E1A inh,IL1B secr inh,Six1-Eya2 inh,TDP1 block
O=C(OCc1cn([C@H]2CN(C(=O)C3CCCCC3)[C@@H](c3ccc(Cl)cc3)C[C@@H]2O)nn1)c1ccccc1,20.6µM*,u,2.1,-19.7,-4.4,x
Cc1ccccc1-c1nc(P(=O)(c2ccccc2)c2ccccc2)c(N2CCOCC2)o1,u,u,-27.6,-66.6*,-22.0,5.1%
COc1ccc(NC(=O)Nc2cccc3c2O[C@@H](CN(C)CC2CCCCC2)[C@@H](C)CN([C@H](C)CO)C3=O)cc1,u,23.1µM*,1.6,-1.3,-2.3,0.9%
COc1ccc(-c2sc3ccccc3c2/C=C/c2ccc(OC)c(OC)c2)cc1,-16.4%,-21.1%,28.0,-5.9,33.9,-4.4%
C[C@]12c3[nH]c4cc(-c5ccco5)ccc4c3CCN1C(=O)[C@@H](CC(=O)NCc1cccc(C(F)(F)F)c1)C[C@@H]2C(=O)N1CCOCC1,u,u,-5.1,-52.8*,-9.0,4.6%[56.1 µM]
O=C(NCCc1c[nH]c2ccccc12)/C(=C/c1cccnc1)NC(=O)c1ccccc1,-28.4%,7.1%,x,31.3,-3.7,4.9%
Cc1cc([N+](=O)[O-])nn1CCCC(=O)Nc1cc(Oc2ccc(F)cc2)cc([N+](=O)[O-])c1,u,u,-17.3,u,3.2,-2.3%
Cc1cccc(OCC(=O)N2CCN(c3nnc(-c4ccccc4)c4ccccc34)CC2)c1,18.4µM*,u,x,-21.6,-1.1,0.0%
CC(=O)Nc1ccc(NC(=O)CSCc2ccccc2Cl)cc1,-24.7%,2.5%,22.1,-2.4,22.6,x
Cn1c(=O)c2c(nc(OC3CCCCCC3)n2C)n(C)c1=O,u,u,10.0,-8.4,-7.4,x
Cc1csc(Sc2ccc(C(=O)OCC(=O)Nc3ccc(F)cc3[N+](=O)[O-])cc2[N+](=O)[O-])n1,-7.9%,18.1%,2.2,8.9,-5.5,4.4%
COc1ccc([C@H]2CC(=O)C=C(c3ccccc3Oc3ccccc3)C2)cc1,u,u,6.2,-24.9,-1.9,-3.7%
O=c1nc(N2CCCC2)nc(Nc2ccccc2)[nH]1,-23.7%,-2.0%,-1.2,-5.3,-13.2,6.6%
Cn1c2ccccc2c2c(C(=O)N3CCN(c4ccccn4)CC3)cn(C3CCCC3)c(=O)c21,14.6µM*,u,-15.5,-58.6*,-17.6,8.0%
CNC(=S)N/N=C/c1c(Cl)cccc1Cl,u,u,x,-1.0,-0.2,0.6%
CC(=O)n1cc([C@@H]2C=C(C(=O)N3CCN(C)CC3)O[C@H](OCc3ccc(CO)cc3)C2)c2ccccc21,-0.4%,u,1.7,-12.0,-1.7,x
O=C1c2ccccc2C(c2nnnn2Cc2ccccc2)N1CCc1ccccc1F (stereo not drawn),-22.9%,u,3.2,63.2,6.1,x
Cc1ccc(S(=O)(=O)N2CCN(Cc3cc(Br)ccc3O)CC2)cc1,u,18.4µM*,x,x,x,0.4%[12.3 µM]
O=C(Nc1ccc(Cl)cc1)C1CCCN(c2cnccn2)C1 (stereo not drawn),u,u,x,-16.5,-4.3,1.9%
CC(C)CC(=O)Nc1ccc(-c2cn3cccnc3n2)cc1,-17.8%,-26.6%,-20.4,-3.3,-13.5,x
Cc1cccc(Nc2n[nH]c(C)c2[N+](=O)[O-])c1,-28.2%,11.0%,0.0,-2.6,-18.1,2.3%
CCOC(=O)c1sc(NC(=O)Nc2ccccc2)cc1C,25.9µM*,23.1µM*,12.6,-117.5*,0.2,-4.5%
Cc1cc(Br)ccc1OCCCCNCCO,20.6µM*,23.1µM*,4.0,-29.9,4.5,-2.9%
CCc1ccc(C(=O)NC(C(=O)NCC2CCCO2)C(C)C)cc1 (stereo not drawn),u,19.4%,-1.1,-3.7,1.5,0.0%
CC(NCC1COc2ccccc2O1)C1COc2ccccc2O1 (stereo not drawn),-27.9%,-6.7%,26.2,u,18.9,x
SMILES,TDP1 cell noCPT,DT40 TDP1 CPT,CtBP-E1A inh,IL1B secr inh,Six1-Eya2 inh,TDP1 block
Cc1ccc(/C=N/NC(=O)CNC(=O)COc2ccccc2)cc1,-6.7%,8.0%,2.0,-8.2,5.1,-0.6%
O=C(NC1CCCC1)c1c(O)nc2sccn2c1=O,-26.2%,u,3.0,-2.6,2.2,x
Cc1cccc(C)c1-n1c(=O)n(Cc2ccccc2)c(=O)c2[nH]cnc21,-14.0%,-6.7%,6.6,6.3,-1.4,-2.7%
CC(O)(c1ccc(F)c(F)c1)c1nc(-c2ccccc2)cs1 (stereo not drawn),13µM*,u,1.5,-10.0,8.4,x
Cc1cccc(N2CCN(C(=O)C3CCN(S(=O)(=O)c4cccnc4)CC3)CC2)c1C,16.4µM*,18.4µM*,1.0,21.3,-2.2,1.3%
Cc1cc(O)c(C(C[N+](=O)[O-])c2ccc(Cl)cc2Cl)c(=O)o1 (stereo not drawn),16.4µM*,18.4µM*,-14.9,1.3,-1.9,-4.0%
CC(=O)N1CCN(C(=O)c2ccc(-n3c(C)ccc3C)cc2)CC1,-66.2%,u,-1.8,-66.5*,8.2,0.0%
COc1ccc(-c2cc(CCC(=O)N3CCN(c4cc(C)ccc4C)CC3)[nH]n2)cc1,23.1µM*,u,-9.2,-4.5,-15.3,1.2%[56.1 µM]
Cc1c(C(=O)N2CCN(c3ccc([N+](=O)[O-])cc3)CC2)oc2ccccc12,16.4µM*,u,-8.7,-18.5,-15.1,2.6%
CCn1c2ccccc2c2cc(/C=N/n3c(-c4cc(C)[nH]n4)n[nH]c3=S)ccc21,u,20.6µM*,-22.1,30.8,-16.5,10.6%
CC(=O)Nc1cccc(-c2ccnc3c2CC(C(=O)Nc2ccc4c(c2)OCO4)O3)c1 (stereo not drawn),4.61µM*,2.91µM*,u,17.0,-13.4,x
CC(C)c1ccc(C(=O)Nc2ccc(-c3nc4ccccc4s3)c(Cl)c2)cc1,7.31µM*,6.51µM*,x,x,x,1.1%
Cc1ccc(Oc2nc3ccccn3c(=O)c2/C=C(\C#N)c2nc3ccccc3s2)c(C)c1,4.11µM*,11.6µM*,x,x,x,-2.1%
COc1ccccc1C1CN(Cc2cccc(C)n2)Cc2ccccc2O1 (stereo not drawn),16.4µM*,-29.9%[9.04 µM],x,x,x,x
COc1cccc(-c2ccc3c(N)c(C(=O)c4ccc(Br)cc4)sc3n2)c1,14.6µM*,14.6µM*,x,x,x,x
CCOc1cc(C(=O)Nc2ccc(C)cc2O)ccc1OCC(=O)N1CCOCC1,u,-27.5%,-3.6,5.6,-10.1,x
Nc1ncnc2c1ncn2CCc1ccccc1,u,-6.4%,6.7,17.9,14.8,x
O=Nc1ccc(NO)c2ccccc12,13µM*,u,-17.4,-6.8,-2.1,x
COc1ccc(CCNC/C=C/c2ccccc2)cc1,u,u,4.7,-67.9*,1.8,x
Cc1ccc(S(=O)(=O)NC2CC3CCC2C3)cc1 (stereo not drawn),2.8%,4.9%,10.6,32.2,0.3,x
